This note sets out measurements from PubChem BioAssay AID1220 (Sanford-Burnham Center for Chemical Genomics, 2008).

Values joined by “and” are separate entries in the source; they are usually repeats but may differ in a detail not shown here. Identical values can stand only once. About 1,300 (0.68%) of roughly 190,000 compounds were called active. Many of the other results were omitted from the sample, so actives are more common in it than they were. Values without a mark were called inactive. Cut-off read from the data, not from the text of the source: active = inhibition above about 50%; inactive = the rest.

The target of the assay is Mannose-6-phosphate isomerase (Homo sapiens) (UniProt P34949). As to the kind of experiment: human PMI inhibitors, high substrate, primary screen, biochemical, fluorescence intensity, high mannose 6-phosphate (AID 1220). Particulars: recombinant PMI enzyme, coupled fluorescence intensity; at 20 µM; active compounds read high.
Sequence of Mannose-6-phosphate isomerase (Homo sapiens) (P34949 whole entry, looked up): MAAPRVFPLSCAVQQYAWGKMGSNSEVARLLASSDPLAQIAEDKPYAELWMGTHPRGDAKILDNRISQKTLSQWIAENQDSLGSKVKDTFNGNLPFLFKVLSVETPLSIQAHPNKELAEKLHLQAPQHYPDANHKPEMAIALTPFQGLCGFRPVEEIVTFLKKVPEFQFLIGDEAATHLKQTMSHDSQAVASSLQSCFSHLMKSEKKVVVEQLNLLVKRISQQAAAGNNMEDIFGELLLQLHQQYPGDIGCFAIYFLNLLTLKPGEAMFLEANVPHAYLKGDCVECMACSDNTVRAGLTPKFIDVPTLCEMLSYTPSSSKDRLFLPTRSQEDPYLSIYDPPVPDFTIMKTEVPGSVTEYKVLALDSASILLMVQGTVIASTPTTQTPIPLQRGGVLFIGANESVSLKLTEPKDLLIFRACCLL
As for `COc1cc(-c2nnc(COC(=O)c3cc(C)nc4ccc(C)cc34)o2)cc(OC)c1OC`, the inhibition was 13%.

For the molecule `CCCNC(=S)Nc1ccc2nc(-c3ccccn3)c(-c3ccccn3)nc2c1`, the inhibition is -9.4%.

With `CCOC(=O)c1c(/N=C/c2cccc(C)c2O)sc2c1CCN(C)C2`, the inhibition is -2.3%.

With `Cc1ccc(C(=O)NCC(=O)OC(C)C(=O)NCCC2=CCCCC2)cc1C` (stereo not drawn), the inhibition is 4.6%.

With `CCOC(=O)N1CCN(Cc2ccccc2Cl)CC1`, the inhibition is 4.6%.

In the case of `CO[C@H]1C=CO[C@@]2(C)Oc3c(C)c(O)c4c(O)c(c(C=NN5CCN(C6CCCC6)CC5)c(O)c4c3C2=O)NC(=O)C(C)=CC=C[C@H](C)[C@H](O)[C@@H](C)[C@@H](O)[C@@H](C)[C@H](OC(C)=O)[C@@H]1C`, the inhibition is 73.8% (active).

Take `Fc1ccc(C2CCCCN2Cc2nc(CC3CC3)no2)cc1` (stereo not drawn): the inhibition was 1.9%.

For the molecule `O=C(NCc1ccncc1)C1=NN(c2ccccc2)C(=O)CC1`, the inhibition is -91.4%.

Regarding `Nc1[nH]ncc1-c1ccc(Cl)cc1`, the inhibition was -1.5%.

For `CN(c1ccccc1)S(=O)(=O)c1cccc(C(=O)OCC(=O)NCCCN2CCCC2=O)c1`, the inhibition was -7.4%.

Take `COc1ccc(/C=C/C(=O)c2ccc(OC)cc2OC)c(OC)c1`: the inhibition is 9.4%.

As for `COc1ccc2[nH]c(=O)c(CN(Cc3cccs3)C(=S)Nc3cccc(C)c3)cc2c1`, the inhibition was 5%.

As for `Cc1cnc(C(=O)N2CCCC(C(=O)c3ccc(C(C)(C)C)cc3)C2)cn1` (stereo not drawn), the inhibition was 5.6%.

Regarding `CC1(C)CC(CC(=O)O)(c2ccc(F)cc2)CCO1` (stereo not drawn), the inhibition was 3%.

In the case of `CCc1ccc2c(c1)c1nc(C)sc1n2CC`, the inhibition was 55.2% (active).

In the case of `Cc1cc(N/N=C/c2ccccc2O)nc(-c2ccccc2O)n1`, the inhibition was 48.2%.

As for `CC1=CC(C)(C)Nc2ccccc21`, the inhibition is 23.6%.

In the case of `O=C(C1CCCCN1S(=O)(=O)c1ccccc1)N1CCN(C(c2ccccc2)c2ccccc2)CC1` (stereo not drawn), the inhibition was 9.8%.

Regarding `CC(C)(C)NC(=O)Nc1ccc2nccnc2c1`, the inhibition is 35.1%.

Regarding `CCCn1c(SCc2ccccn2)nc2c1c(=O)n(C)c(=O)n2C`, the inhibition was 4.6%.

`CCN(CC)c1ccc(O)c(C=Nc2ccc(C)c(C)c2)c1`: the inhibition was 57% (active).

With `COc1cccc(CNC(=O)CCC2CCCN(C(=O)CCC(F)(F)F)C2)c1` (stereo not drawn), the inhibition is 7.7%.

Regarding `Cc1cccc(-n2nc3c(c2NC(=O)c2ccc(Br)o2)CSC3)c1`, the inhibition is -0.5%.

Regarding `Cc1cc(C)nc(NS(=O)(=O)c2ccc(NC(=O)C3COc4ccccc4O3)cc2)n1` (stereo not drawn), the inhibition was 54.1% (active).

As for `C=CCc1cccc(C=Nc2ccc(Br)cc2)c1O`, the inhibition was -8.2%.

On to `CCOc1cc(NC(=S)NCC2CCCO2)c(OCC)cc1NC(=O)c1ccc(F)cc1` (stereo not drawn), for which the inhibition is 54.9% (active).

With `Oc1ccc2ccccc2c1/C=N/Nc1ccccc1`, the inhibition is -35.6%.

Turning to `Cc1cc(Cl)ccc1NC(=O)Cn1cncn1`, the inhibition is 62.6% (active).

Consider `CC(C)Cn1[nH]c2c3c(ccc2c1=O)C(=O)c1ccccc1C3=O`, for which the inhibition is 60.3% (active).

Regarding `O=C(Nc1ccc(F)cc1)Nc1cc(OCC(F)(F)F)cc(OCC(F)(F)F)c1`, the inhibition is 8.1%.

Consider `CCOC(=O)/C(C#N)=C\c1cc(OC)c(OC)cc1[N+](=O)[O-]`, for which the inhibition was 69.6% (active).

As for `CCCCNC(=S)N(C)/N=C/c1c(C)[nH]c2ccccc12`, the inhibition was 9.5%.

As for `Cc1ccc(/C=C/C(=O)N2CCCN(C(=O)/C=C/c3ccc(C)cc3)CC2)cc1`, the inhibition is 2.5%.

As to `Cc1cc(F)ccc1N1CCC(N2CCN(CCC(C)C)C(CCO)C2)CC1` (stereo not drawn), the inhibition was 4.2%.

Turning to `CC(=C/c1ccco1)/C=N/NC(=O)c1nnn(-c2nonc2N)c1CN(C)C`, the inhibition is 59.6% (active).

Take `CCOc1cc(C(=O)Nc2ccc3c4c(cccc24)C(=O)N3CC)cc(OCC)c1OCC`: the inhibition is -4.4%.

Take `CC(C)(C)NCc1cc2ccccc2[nH]c1=O`: the inhibition is 6.8%.

In the case of `CCOCCCNS(=O)(=O)c1ccc(NC(=O)C2CC(=O)N(c3ccc(C)cc3)C2)cc1` (stereo not drawn), the inhibition is 6%.

Take `CCN(CC)C(=O)C(=O)Nc1ccc(OCc2ccccc2)cc1`: the inhibition is 0.5%.

Turning to `O=C1c2ccccc2C(=O)c2c1ccc1c(=O)n(-c3ccccc3)[nH]c21`, the inhibition was 30.4%.

Consider `COc1ccc(NC(=O)C(c2cc3c(cc2[N+](=O)[O-])OCO3)N(C)C)cc1` (stereo not drawn), for which the inhibition was 55.6% (active).

On to `CC1=CC(C)(C)Nc2ccc(OC(=O)c3ccco3)cc21`, for which the inhibition is 52% (active).

Turning to `c1ccc(CCn2nnnc2C(c2cccnc2)N2CCN(c3nc4ccccc4s3)CC2)cc1` (stereo not drawn), the inhibition was 15.2%.

With `Cc1ccc(S(=O)(=O)N(C(=O)c2ccncc2)c2ccc3oc4c(c3c2)CCCC4)cc1[N+](=O)[O-]`, the inhibition was 1.1%.

`CCn1ncc(Br)c1C(=O)Nc1ccc2c(c1)OCCO2`: the inhibition was 0.3%.

As to `CN1C=CC2=C(C#N)C(N)C(C#N)(C#N)C(c3ccccc3)C2C1` (stereo not drawn), the inhibition was 18.5%.

Consider `CC(C)NC1=C(Cl)C(=O)c2ccccc2C1=O`, for which the inhibition was -32%.

For `CCc1ccc(NC(=S)N2CCCC(C(F)(F)F)C2)cc1` (stereo not drawn), the inhibition is 13.4%.

For the molecule `CCN(CC)c1ccc(N=Cc2ccc(N(CC)CC)cc2O)cc1`, the inhibition was 19.5%.

In the case of `Cc1ccc(CN2CCCC(CO)(Cc3ccccc3C)C2)s1` (stereo not drawn), the inhibition was 13%.

Turning to `CC(=O)N(C(C)=O)n1c(/C=C/c2cccc([N+](=O)[O-])c2)nc2ccccc2c1=O`, the inhibition was 15.3%.

As to `CCOC(=O)c1c(C)n(C)c2ccc(O)c(CN3CCCCC3)c12`, the inhibition is 8.7%.

Take `O=C(CCN1CCOCC1)c1ccccc1`: the inhibition was -3.1%.

With `COc1cc(N)c(Cc2nccc3cc(OC)c(OC)cc23)cc1OC`, the inhibition is 56.4% (active).

With `c1cnc2c(c1)ccc1cccnc12`, the inhibition is -13% and -7.3%.

Consider `COc1ccc2cc3cc(C(=O)NCCN4CCN(Cc5ccccc5)CC4)oc3nc2c1`, for which the inhibition was -5.6%.

`N#CC(=C=[N-])c1nc2ccccc2nc1-[n+]1ccccc1`: the inhibition is 1.9%.

Turning to `CCCC(=O)NC(c1ccc(OC)c(OC)c1)c1cc(Cl)c2cccnc2c1O` (stereo not drawn), the inhibition was 48.4%.

On to `COc1ccc(C(=O)/C=C/Nc2ccc([N+](=O)[O-])cc2)cc1`, for which the inhibition is -10.3%.

With `COc1ccc(-c2nc(NC(=O)Cn3c(=O)oc4ccccc43)sc2C)cc1`, the inhibition is 16.1%.

In the case of `O=C(NCc1ccccc1)C1=C[C@H](c2ccc(C(F)(F)F)cc2)C[C@H](OCc2ccc(CO)cc2)O1`, the inhibition is 46.8%.

As to `CCOC(=O)/C(=C/c1ccc(OC(=O)c2ccncc2)cc1)C(C)=O`, the inhibition is 61.4% (active).

Consider `CCOC(=O)/C(C#N)=C/c1ccc(SC)cc1`, for which the inhibition was -6.5%.

Consider `O=S(=O)(Cc1ccccc1Cl)N1CCCCC1`, for which the inhibition was -3.8%.

As to `COC(=O)c1ccccc1NC(=O)CSc1nc(-c2ccco2)cc(C(F)(F)F)n1`, the inhibition was 12.4%.

As for `CCc1[nH]c(=O)[nH]c1C(C)S(=O)(=O)c1ccc(C)cc1` (stereo not drawn), the inhibition was 70.3% (active).

With `N#C/C=C\Oc1ccc(Cl)cc1N`, the inhibition was 57.9% (active).

As to `CCN1CCc2c(C#N)c(N3CCOCC3)nc(NCc3ccccc3)c2C1`, the inhibition is 19.3%.

In the case of `COc1ccc(S(=O)(=O)c2ccc(OC)cc2)cc1`, the inhibition is 6.7%.

Take `Cc1ccc(S(=O)(=O)/N=C(\c2ccccc2)N(C)S(=O)(=O)c2ccccc2)cc1`: the inhibition was -11.9%.

Consider `CCOc1cc(NC(=S)Nc2cccc(C)c2)c(OCC)cc1NC(=O)CC(C)C`, for which the inhibition is 17.5%.

As for `Cc1cc(C)cc(NC(=O)C2(c3cccs3)CCOCC2)c1`, the inhibition is 3.6%.

`O=C(NCc1cccnc1)NC1CCCN1S(=O)(=O)c1ccc(Cl)cc1` (stereo not drawn): the inhibition was -3.5%.

In the case of `COc1ccc(NC(C)=O)cc1NC(C)c1nc2sc(C)c(C)c2c(=O)[nH]1` (stereo not drawn), the inhibition is 66.6% (active).

Turning to `Cc1c(-n2cc(C(=O)O)c(=O)c3cc(F)c(N4CCCC4)c(F)c32)c(=O)n(-c2ccccc2)n1C`, the inhibition is 16%.

With `CC(=O)NC(c1ccc(Cl)cc1)c1c(O)ccc2ccc(O)cc12` (stereo not drawn), the inhibition was 69.9% (active).

Turning to `Nc1c(C(=O)Nc2ccccc2F)sc2nc(-c3ccco3)ccc12`, the inhibition is 59.6% (active).

As to `Nc1nc(Cl)cc(Sc2ccc3ccccc3c2)n1`, the inhibition was 1%.

For `COc1cc(OC)c(/C=N/NC(=O)c2ccncc2)cc1Br`, the inhibition is -19.4%.

For the molecule `CCCCSc1cnn(-c2ccccc2)c(=O)c1SCCCC`, the inhibition was 5.9%.

As for `O=C1c2cccc3cccc(c23)C(=O)N1Cc1ccco1`, the inhibition was -4.4%.

`COc1ccc(CNc2oc(Cc3cccc4ccccc34)nc2C#N)cc1`: the inhibition is 9.4%.

`O=C(O)Cc1cn(Cc2ccc(F)cc2)c2ccccc12`: the inhibition is -9.7%.

Take `Oc1ccc(/C=N/Nc2nc(N3CCCC3)nc(N3CCCC3)n2)cc1O`: the inhibition is 27%.

For the molecule `CCOC(=O)c1cc2c(ccn2C)n1Cc1ccccc1C`, the inhibition is 22.3%.

Consider `CC1(C)CC2CC(C)(CN2C(=O)COc2cccc3ccccc23)C1` (stereo not drawn), for which the inhibition was 2.7%.

As for `CCNc1nc(Oc2ccc(C(=O)OCC)cc2)nc(N2CCOCC2)n1`, the inhibition was 10%.

Take `COc1ccc(N/C=C\C(=O)c2ccc(C)cc2)cc1OC`: the inhibition is 18.6%.

In the case of `COc1cc(C2C(C#N)=C(N)Oc3c2ccc2ccccc32)ccc1OCC(=O)Nc1ccc(C)cc1` (stereo not drawn), the inhibition is 24.1%.

For the molecule `COc1cc(OC)c([N+](=O)[O-])cc1/C=N/NC(=O)c1ccncc1`, the inhibition was 58.7% (active).

Turning to `CC(/C=C/c1ccccc1)=N\Nc1ccccc1[N+](=O)[O-]`, the inhibition was 0.8%.

Regarding `COC(=O)c1sccc1NC(=O)CSc1nnnn1-c1ccccc1F`, the inhibition was 10.3%.

Turning to `Oc1ccccc1C1=NCCNC(C(F)(F)F)=C1`, the inhibition was -3.4%.

With `CCN(CC)c1ccc(N=Cc2ccccc2[N+](=O)[O-])cc1`, the inhibition is 64.4% (active).

As for `Cc1cccc(C(=O)NC2CCN(CC(=O)NCc3cccs3)CC2)c1`, the inhibition was -0.6%.

For `O=C(O)C1CC=CCC1C(=O)NCCc1csc(-c2ccccc2)n1` (stereo not drawn), the inhibition was -17.1%.

As to `O=C(O)C1C2CCC(O2)C1C(=O)Nc1ccc(O)cc1` (stereo not drawn), the inhibition was 54.4% (active).

For `O=C(CN1CCN(c2ccccc2)CC1)Nc1ccc2c(c1)OCCO2`, the inhibition is -3.7%.

With `O=C(CN1C(=O)c2ccccc2C1=O)N1CCOCC1`, the inhibition is 7.3%.

In the case of `C=CCn1c(N)c(C(=O)Nc2ccc(C)c(C)c2)c2nc3ccccc3nc21`, the inhibition is 41.2%.

As to `COc1ccc(S(=O)(=O)N2CCc3ccccc32)cc1NC(C)=O`, the inhibition was 1.8%.

As to `Nn1cnnc1N/N=C/c1cc([N+](=O)[O-])c(Cl)cc1Cl`, the inhibition is -35.2%.

Turning to `CCCCC(=O)OCC(=O)c1[nH]c(C)c(C(C)=O)c1C`, the inhibition is -12%.
